{
  "source": "PubChem BioAssay (NCATS)",
  "note": "Results filed as inconclusive are left out. Values without a mark were called inactive. Activity calls are given as the source filed them. Unless noted, the call rests on the fitted dose curve; in most records, active means well fitted curve in the direction sought with a large enough effect in the repeat runs; inconclusive means weak or mixed curves; inactive means no such curve, though single readings can be large; an effect the other way counts as inactive or inconclusive.",
  "data": [
    {"molecular_target": "Cytochrome P450 2D6 (Homo sapiens) (UniProt P10635)", "sequence (P10635 whole entry, looked up)": "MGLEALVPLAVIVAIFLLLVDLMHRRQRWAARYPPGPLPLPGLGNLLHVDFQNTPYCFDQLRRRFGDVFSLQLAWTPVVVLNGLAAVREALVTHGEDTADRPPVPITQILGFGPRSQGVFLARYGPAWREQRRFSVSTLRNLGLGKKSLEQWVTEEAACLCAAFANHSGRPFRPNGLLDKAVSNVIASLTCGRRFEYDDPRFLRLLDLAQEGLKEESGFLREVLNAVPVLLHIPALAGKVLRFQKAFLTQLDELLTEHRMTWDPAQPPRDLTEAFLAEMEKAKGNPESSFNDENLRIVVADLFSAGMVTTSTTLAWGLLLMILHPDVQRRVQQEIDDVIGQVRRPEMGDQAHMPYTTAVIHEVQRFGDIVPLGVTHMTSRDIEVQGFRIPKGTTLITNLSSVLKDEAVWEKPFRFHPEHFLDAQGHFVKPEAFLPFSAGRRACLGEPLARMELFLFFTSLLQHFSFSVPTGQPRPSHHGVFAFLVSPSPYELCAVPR", "test": "Cytochrome P450 family 2 subfamily D member 6 (CYP2D6) small molecule antagonists: luciferase biochemical (cell-free) qHTS assay (AID 1645840); further: nearly all actives have a fitted effect of over 55% in size; further: potency means the concentration at half of the fitted maximal effect; on activity change, negative = inhibition: on the % scale 0 is the no-effect control and ±100 the full control effect", "conditions": "P450-Glo CYP2D6 enzyme, luciferin luminescence, 1 h; series mostly up to 57.4 µM; activity change, negative = inhibition: at the top concentration", "procedure,_shortened": "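P450-Glo luminescent screen: recombinant CYP2D6 enzyme–proluciferin substrate mix preincubated with compound 10 min at room temperature, then NADPH regeneration added for 1 h at room temperature. Detection reagent added for 20 min; luciferin light read as relative luminescence units.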", "values": [
      {"smiles": "CCCOC(=O)c1cncn1C(C)c1ccccc1", "note": "(stereo not given)", "activity change, negative = inhibition": "-25.8%"},
      {"smiles": "O=C(N/N=C/c1ccc([N+](=O)[O-])o1)c1cc([N+](=O)[O-])cc([N+](=O)[O-])c1O", "Potency": "0.617 µM (active)"},
      {"smiles": "C#C[C@]1(O)CC[C@H]2[C@@H]3CCC4=CC(=O)CC[C@]4(C)[C@H]3CC[C@@]21C", "activity change, negative = inhibition": "-8.7%"},
      {"smiles": "COC(=O)C(Cl)C(=O)OC", "activity change, negative = inhibition": "7.27%"},
      {"smiles": "CCN[C@@H](C)Cc1cccc(C(F)(F)F)c1", "Potency": "2.75 µM (active)"},
      {"smiles": "O=C(O)CCCc1ccc(N(CCCl)CCCl)cc1", "activity change, negative = inhibition": "15.2%"},
      {"smiles": "C[C@]12CCC(=O)C=C1CC[C@@H]1[C@@H]2CC[C@]2(C)C(=O)CC[C@@H]12", "activity change, negative = inhibition": "-17%"},
      {"smiles": "NCCc1ccc(O)cc1", "Potency": "13.8 µM (active)"},
      {"smiles": "O=C(CCCN1CCC2(CC1)C(=O)NCN2c1ccccc1)c1ccc(F)cc1", "Potency": "0.309 µM (active)"},
      {"smiles": "O=c1[nH]oc2c1CCNC2", "activity change, negative = inhibition": "-11.7%"},
      {"smiles": "CC(C)N(CCC(C(N)=O)(c1ccccc1)c1ccccn1)C(C)C", "note": "(stereo not given)", "activity change, negative = inhibition": "-13.7%"},
      {"smiles": "CCC(C)(C)c1ccc(O)cc1", "activity change, negative = inhibition": "-0.0015%"},
      {"smiles": "CCN(CCO)CCn1c(Cc2ccccc2)nc2c1c(=O)n(C)c(=O)n2C", "activity change, negative = inhibition": "1.43%"},
      {"smiles": "O=P1(N(CCCl)CCCl)NCCCO1", "note": "(stereo not given)", "activity change, negative = inhibition": "-3.58%"},
      {"smiles": "CCC1(c2ccccc2)C(=O)N(COC)C(=O)N(COC)C1=O", "activity change, negative = inhibition": "3.83%"},
      {"smiles": "CC(Cc1ccccc1)N(C)Cc1ccco1", "note": "(stereo not given)", "Potency": "2.45 µM (active)"},
      {"smiles": "NC1=NC(=O)C(c2ccccc2)O1", "note": "(stereo not given)", "activity change, negative = inhibition": "4.2%"},
      {"smiles": "CCCCCCC(=O)CCCCCC/C=C/C[C@@H](O)[C@H](O)[C@@](N)(CO)C(=O)O", "activity change, negative = inhibition": "-1.94% [at 23.9 µM]"}
    ]},
    {"molecular_target": "Cytochrome P450 3A4 (Homo sapiens) (UniProt P08684)", "sequence (P08684 whole entry, looked up)": "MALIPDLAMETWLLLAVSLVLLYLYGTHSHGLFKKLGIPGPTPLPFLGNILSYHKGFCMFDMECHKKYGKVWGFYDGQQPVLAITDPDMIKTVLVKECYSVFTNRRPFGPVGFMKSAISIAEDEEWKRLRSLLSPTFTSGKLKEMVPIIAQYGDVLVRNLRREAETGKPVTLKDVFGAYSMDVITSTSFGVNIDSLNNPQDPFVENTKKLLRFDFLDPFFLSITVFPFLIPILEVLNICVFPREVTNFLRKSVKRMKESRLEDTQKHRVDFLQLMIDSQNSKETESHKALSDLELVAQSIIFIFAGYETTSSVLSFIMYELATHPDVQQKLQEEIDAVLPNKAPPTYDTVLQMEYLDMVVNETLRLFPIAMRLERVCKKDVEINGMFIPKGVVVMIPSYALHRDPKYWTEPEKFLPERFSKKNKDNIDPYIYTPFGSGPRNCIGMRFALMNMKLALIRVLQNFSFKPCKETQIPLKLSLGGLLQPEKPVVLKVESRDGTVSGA", "test": "Cytochrome P450 family 3 subfamily A member 4 (CYP3A4) small molecule antagonists: luciferase qHTS assay (AID 1645841); further: nearly all actives have a fitted effect of over 45% in size", "conditions": "P450-Glo CYP3A4 enzyme assay, luciferin luminescence; series mostly up to 57.4 µM; activity change, negative = inhibition: at the top concentration", "procedure,_shortened": "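P450-Glo CYP3A4 enzyme with proluciferin substrate was preincubated with DMSO-dissolved compounds for 10 min at room temperature. NADPH regeneration solution started a 1 h reaction. Detection reagent stopped it, and luminescence was read after 20 min.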", "units": {"activity change, negative = inhibition": "%"}, "values": [
      {"smiles": "Nc1nc(N)nc(NC2CC2)n1", "activity change, negative = inhibition": 44.5},
      {"smiles": "COc1cccc([C@@]2(O)CCCC[C@@H]2CN(C)C)c1", "activity change, negative = inhibition": 1.16},
      {"smiles": "C[C@]12CCC(=O)C=C1CC[C@@H]1[C@@H]2CC[C@]2(C)C(=O)CC[C@@H]12", "activity change, negative = inhibition": 33.2},
      {"smiles": "O=P1(N(CCCl)CCCl)NCCCO1", "note": "(stereo not given)", "activity change, negative = inhibition": 37.6}
    ]},
    {"molecular_target": "Cytochrome P450 2C9 (Homo sapiens) (UniProt P11712)", "sequence (P11712 whole entry, looked up)": "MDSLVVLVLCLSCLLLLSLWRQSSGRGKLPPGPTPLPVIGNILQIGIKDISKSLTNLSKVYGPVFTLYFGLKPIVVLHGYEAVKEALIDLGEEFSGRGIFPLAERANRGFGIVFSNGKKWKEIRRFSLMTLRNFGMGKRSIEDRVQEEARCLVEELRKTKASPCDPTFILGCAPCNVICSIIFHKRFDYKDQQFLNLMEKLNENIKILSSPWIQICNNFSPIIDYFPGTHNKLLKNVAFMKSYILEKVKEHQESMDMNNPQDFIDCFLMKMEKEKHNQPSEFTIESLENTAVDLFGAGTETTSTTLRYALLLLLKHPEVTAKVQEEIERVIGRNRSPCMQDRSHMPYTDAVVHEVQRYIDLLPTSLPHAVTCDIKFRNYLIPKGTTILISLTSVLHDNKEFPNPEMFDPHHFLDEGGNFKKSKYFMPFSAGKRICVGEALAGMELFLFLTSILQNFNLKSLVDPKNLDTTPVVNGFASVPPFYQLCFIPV", "test": "Cytochrome P450 family 2 subfamily C member 9 (CYP2C9) small molecule antagonists: luciferase biochemical (cell-free) qHTS assay (AID 1645842); further: nearly all actives have a fitted effect of over 55% in size; further: potency means the concentration at half of the fitted maximal effect; on activity change, negative = inhibition: on the % scale 0 is the no-effect control and ±100 the full control effect", "conditions": "P450-Glo CYP2C9 enzyme assay, luciferin luminescence; series mostly up to 57.4 µM; activity change, negative = inhibition: at the top concentration", "procedure,_shortened": "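Luminescence, after 20 min with luciferin detection reagent, reflected CYP2C9 turnover during a 1 h NADPH-driven reaction at 37C. Enzyme-substrate mix contained 0.4% bovine serum albumin and was preincubated with compound 10 min at room temperature.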", "values": [
      {"smiles": "C=CCN1C[C@H](C)N([C@H](c2ccc(C(=O)N(CC)CC)cc2)c2cccc(OC)c2)C[C@H]1C", "activity change, negative = inhibition": "-4.24%"},
      {"smiles": "COc1c2c(cc3c1OCO3)CCN(C)C2", "activity change, negative = inhibition": "2.18%"},
      {"smiles": "CC(C)=CC1C(C(=O)OCN2C(=O)C3=C(CCCC3)C2=O)C1(C)C", "note": "(stereo not given)", "Potency": "8.71 µM (active)"},
      {"smiles": "CC(NC(C)(C)C)C(=O)c1cccc(Cl)c1", "note": "(stereo not given)", "activity change, negative = inhibition": "-1.79%"},
      {"smiles": "C[C@]12CCC(=O)C=C1CC[C@@H]1[C@H]3CC[C@](C)(O)[C@@]3(C)CC[C@@H]12", "Potency": "42.6 µM (active)"},
      {"smiles": "COc1cccc2c1C(=O)c1c(O)c3c(c(O)c1C2=O)C[C@@](O)(C(=O)CO)CC3OC1CC(N2CCOC(OC)C2)C(O)C(C)O1", "note": "(stereo not given in full)", "Potency": "3.47 µM (active)"},
      {"smiles": "O=C1c2ccccc2C(=O)C1C(=O)C(c1ccccc1)c1ccccc1", "Potency": "0.384 µM (active)"},
      {"smiles": "CN1CCC(O)(c2ccc(F)cc2)C(C(=O)c2ccc(F)cc2)C1", "note": "(stereo not given)", "activity change, negative = inhibition": "-2.78%"},
      {"smiles": "ClCCN1CCCC1", "activity change, negative = inhibition": "2.77%"},
      {"smiles": "Nc1nc(N)nc(NC2CC2)n1", "activity change, negative = inhibition": "8.32%"},
      {"smiles": "COc1cccc([C@@]2(O)CCCC[C@@H]2CN(C)C)c1", "activity change, negative = inhibition": "18.8%"},
      {"smiles": "C[C@]12CCC(=O)C=C1CC[C@@H]1[C@@H]2CC[C@@]2(C)[C@H]1CC[C@]2(C)O", "activity change, negative = inhibition": "-8.34%"},
      {"smiles": "CCN[C@H](C)Cc1cccc(C(F)(F)F)c1", "activity change, negative = inhibition": "13% [at 115 µM]"},
      {"smiles": "C[N+]1(CCF)[C@@H]2CC[C@H]1CC(OC(=O)C(O)(c1ccccc1)c1ccccc1)C2", "note": "(stereo not given in full)", "activity change, negative = inhibition": "1.16%"},
      {"smiles": "CCCOC(=O)c1cncn1C(C)c1ccccc1", "note": "(stereo not given)", "Potency": "13.8 µM (active)"},
      {"smiles": "O=C(N/N=C/c1ccc([N+](=O)[O-])o1)c1cc([N+](=O)[O-])cc([N+](=O)[O-])c1O", "activity change, negative = inhibition": "-26.5%"},
      {"smiles": "C#C[C@]1(O)CC[C@H]2[C@@H]3CCC4=CC(=O)CC[C@]4(C)[C@H]3CC[C@@]21C", "activity change, negative = inhibition": "-17%"},
      {"smiles": "NNc1ccccc1", "activity change, negative = inhibition": "-21.3%"},
      {"smiles": "COC(=O)C(Cl)C(=O)OC", "activity change, negative = inhibition": "7.84%"},
      {"smiles": "CCN[C@@H](C)Cc1cccc(C(F)(F)F)c1", "activity change, negative = inhibition": "0.407%"},
      {"smiles": "O=C(O)CCCc1ccc(N(CCCl)CCCl)cc1", "activity change, negative = inhibition": "13.4%"},
      {"smiles": "C[C@]12CCC(=O)C=C1CC[C@@H]1[C@@H]2CC[C@]2(C)C(=O)CC[C@@H]12", "activity change, negative = inhibition": "-3.69%"},
      {"smiles": "NCCc1ccc(O)cc1", "activity change, negative = inhibition": "-14.9%"},
      {"smiles": "O=C(CCCN1CCC2(CC1)C(=O)NCN2c1ccccc1)c1ccc(F)cc1", "activity change, negative = inhibition": "0.548%"},
      {"smiles": "O=c1[nH]oc2c1CCNC2", "activity change, negative = inhibition": "10.5%"},
      {"smiles": "CC(C)N(CCC(C(N)=O)(c1ccccc1)c1ccccn1)C(C)C", "note": "(stereo not given)", "activity change, negative = inhibition": "19.2%"},
      {"smiles": "CCN(CCO)CCn1c(Cc2ccccc2)nc2c1c(=O)n(C)c(=O)n2C", "activity change, negative = inhibition": "-3.84%"},
      {"smiles": "O=P1(N(CCCl)CCCl)NCCCO1", "note": "(stereo not given)", "activity change, negative = inhibition": "3.25%"},
      {"smiles": "CCC1(c2ccccc2)C(=O)N(COC)C(=O)N(COC)C1=O", "activity change, negative = inhibition": "-5.73%"},
      {"smiles": "CC(Cc1ccccc1)N(C)Cc1ccco1", "note": "(stereo not given)", "activity change, negative = inhibition": "6.24%"},
      {"smiles": "NC1=NC(=O)C(c2ccccc2)O1", "note": "(stereo not given)", "activity change, negative = inhibition": "7.19%"},
      {"smiles": "CCCCCCC(=O)CCCCCC/C=C/C[C@@H](O)[C@H](O)[C@@](N)(CO)C(=O)O", "activity change, negative = inhibition": "8.01% [at 23.9 µM]"}
    ]},
    {"system": "not listed separately", "test": "Cytotoxicity counterscreen for inhibitors of SARS-CoV-2 cell entry (AID 1645845; calls by dose curve; further: nearly all actives have a fitted effect of over 50% in size; on activity change, negative = cytotoxicity: on the % scale 0 is the no-effect control and ±100 the full control effect)", "conditions": "cell viability (SARS-CoV-2 entry assay cells); series mostly up to 57.1 µM; activity change, negative = cytotoxicity: at the top concentration", "procedure,_shortened": "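Expi293F/hACE2 cells seeded overnight; cpd pin-transferred in DMSO, 1 h preincubation, + media, 48 h 37 C 5% CO2; ATPLite 1step luminescence; normalized to cells and no cells.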", "units": {"activity change, negative = cytotoxicity": "%"}, "values": [
      {"smiles": "COc1c2c(cc3c1OCO3)CCN(C)C2", "outcome": "inactive"},
      {"smiles": "CC(NC(C)(C)C)C(=O)c1cccc(Cl)c1", "note": "(stereo not given)", "Potency": "inactive"},
      {"smiles": "C[N+]1(CCF)[C@@H]2CC[C@H]1CC(OC(=O)C(O)(c1ccccc1)c1ccccc1)C2", "note": "(stereo not given in full)", "outcome": "inactive"},
      {"smiles": "C[C@]12CCC(=O)C=C1CC[C@@H]1[C@@H]2CC[C@]2(C)C(=O)CC[C@@H]12", "outcome": "inactive"},
      {"smiles": "CC(C)N(CCC(C(N)=O)(c1ccccc1)c1ccccn1)C(C)C", "note": "(stereo not given)", "activity change, negative = cytotoxicity": 1.58},
      {"smiles": "O=P1(N(CCCl)CCCl)NCCCO1", "note": "(stereo not given)", "Potency": "inactive"}
    ]}
  ]
}
